Test results from PubChem BioAssay (NCATS).
Results filed as inconclusive are left out. Active and inactive are the calls of the source. The call rests on the fitted dose curve; in most records, active means well fitted curve in the direction sought with a large enough effect; inconclusive means small, poorly fitted or top-dose-only effect, or another doubt; inactive means no such curve, though single readings can be large; an effect the other way counts as inactive or inconclusive. Where a SMILES comes first, the peptide text is derived from it.

What was measured:
[1] = NCATS anti-infectives library activity on HEK293 viability as a counter-qHTS vs the C. elegans viability qHTS (AID 1745854); further: on the % scale 0 is the no-effect control and ±100 the full control effect
Outline: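 CellTiter-Glo luminescence, read on a CCD imager, scored viability of HEK293 cells after 24 hr compound exposure at 37C. Library tested in several concentrations, 1:5 steps, up to 41.7 uM; digitonin served as control.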

[2] = target: Glutathione peroxidase 1 (Homo sapiens) (UniProt P07203); experiment: Primary qHTS Assay for Inhibitors of Recombinant Selenoprotein Glutathione Peroxidase 1 (GPX1) (AID 1845191); further: nearly all actives have a fitted effect of over 65% in size
Outline: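 GR-coupled readout: NADPH consumption tracked by fluorescence, ex 340/em 450 nm, at t=0 and after 15 min at RT. Final mix 10 nM GPX1, 1 mM GSH, 0.5 mM CHP, 0.5 mM NADPH, 100 nM GR, 0.01% BSA, following 30 min enzyme–compound preincubation.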

[3] = target: Phospholipid hydroperoxide glutathione peroxidase GPX4 (Homo sapiens) (UniProt P36969); experiment: Primary qHTS Assay for Inhibitors of Recombinant Selenoprotein Glutathione Peroxidase 4 (GPX4) (AID 1845192); further: nearly all actives have a fitted effect of over 65% in size
Outline: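 Steps: GPX4 plus compound, 30 min RT; add GR/GSH/NADPH master mix; start with cumene hydroperoxide; read 340/450 nm fluorescence at 0 and 15 min. Finals were 200 nM GPX4, 1 mM GSH, 0.5 mM CHP, 0.5 mM NADPH, 100 nM GR.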

[4] = target: Luciferin 4-monooxygenase (Photinus pyralis) (UniProt P08659); experiment: Primary firefly luciferase (FLuc) qHTS assay for identification of artifact compounds. (AID 1845220); further: nearly all actives have a fitted effect of over 60% in size; further: potency means the concentration at half of the fitted maximal effect
Outline: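 Enzymatic FLuc inhibition assay: compounds pre-exposed to luciferin/ATP (10 uM each) for 15 min, then purified P. pyralis enzyme at 10 nM added. Read-out: luminescence at 5 min.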

[5] = test system: Nanoluciferase (engineered Oplophorus gracilirostris luciferase); experiment: Primary Nanoluciferase (NLuc) qHTS assay for identification of artifact compounds. (AID 1845222);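 further: NLuc secreted into diluted conditioned medium of S16 cells; series mostly up to about 54 µM; 0% = DMSO and -100% = no enzyme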
Outline: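 S16 cell supernatant NLuc, 1:55; cpds qHTS; 15 min RT dark; Nano-Glo substrate 1:100, 5 min; luminescence; Hill fit of % inhibition.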

[6] = Primary fluorescence-based thiol-reactive (MSTI) qHTS assay for identification of artifact compounds. (AID 1845221); further: nearly all actives have a fitted effect of over 65% in size; further: potency means the concentration at half of the fitted maximal effect
Outline: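 One-hour, room-temperature, dark incubation of compound with 4 uM MSTI in PBS (pH 7.4, 2% DMSO) precedes a fluorescence read at 525 nm excitation, 598 nm emission; Hill-equation fitting yields concentration-response values.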

[7] = Primary redox qHTS assay for identification of artifact compounds. (AID 1845223);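 further: 0% = DMSO and 100% = reference compound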
Outline: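 Redox-cycling detection via DTT (250 uM final) oxidation coupled to Amplex Red (25 uM)/HRP (250 mU/mL) in HBSS. 15 min preincubation plus 30 min after DTT, room temperature. Ex/Em 525/598 nm; 4-parameter Hill fit against DMSO and 10 uM DA3003.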

[8] = Viability counterscreen for antagonist of constitutive androstane receptor (CAR) against the NCATS DSHEA and TCM libraries (AID 1794837);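 further: compound exposure lasted 24 h before viability reading; 0% is about no effect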
Outline: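 Cell viability, CellTiter-Fluor, Ex/Em 405/540 nm, 1 h at 37C. HepG2-CYP2B6-hCAR, 2,500 cells/well; cpds + CITCO 48 uM final (antagonist mode), 24 h, 37C/5% CO2.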

[9] = Viability counterscreen for agonist of constitutive androstane receptor (CAR) against the NCATS DSHEA and TCM libraries (AID 1794838); further: 0% is about no effect
Outline: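 Viability by CellTiter-Fluor fluorescence, 405/540 nm, after 1 h at 37C. HepG2-CYP2B6-hCAR cells were exposed 24 h to test substances in presence of 0.75 uM PK11195 (final).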

[10] = target: Nuclear receptor subfamily 1 group I member 3 (Homo sapiens) (UniProt Q14994); experiment: Primary qHTS for agonist of constitutive androstane receptor (CAR) against the NCATS DSHEA and TCM libraries (AID 1794839);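 further: HepG2 cells expressing human CAR with a CYP2B6 reporter plus PK11195 antagonist; 0% is about no effect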
Outline: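 Luminescence from ONE-Glo luciferase was the agonist read-out in HepG2-CYP2B6-hCAR cells exposed 24 h to test substances. Wells also held the CAR antagonist PK11195 at 0.75 µM final. Viability was by CellTiter-Fluor fluorescence.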

[11] = HepG2 viability counterscreen (readout 2: ATP content) against the NCATS DSHEA and TCM libraries (AID 1794840); further: 0% is about no effect
Outline: (§1)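 1,000 HepG2 cells/well, 4 h attach; compounds ~24 h, 37C/5% CO2. Readout 1: GF-AFC 25 uM final, 30 min, fluorescence 380/510 nm. Readout 2: CellTiter-Glo, 30 min RT, luminescence.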

[12] = HepG2 viability counterscreen (readout 1: protease activity) against the NCATS DSHEA and TCM libraries (AID 1794841);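 further: cells exposed to compounds for about 24 h before the protease read; 0% is about no effect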
Outline: as §1

[13] = target: Cytochrome P450 3A4 (Homo sapiens) (UniProt P08684); experiment: qHTS for inhibitors of CYP3A4 against the NCATS DSHEA and TCM libraries (AID 1919971);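 further: on the % scale 0 is the no-effect control and ±100 the full control effect; inhibition lowers luminescence from luciferin made by CYP3A4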
Outline: (§2)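 Substances were tested against enzyme with a pro-luciferin substrate; minus-enzyme wells served as background. After NADPH-initiated oxidation (30-45 min, RT), light was generated with P450-Glo reagent.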

[14] = target: Cytochrome P450 2D6 (Homo sapiens) (UniProt P10635); experiment: qHTS for inhibitors of CYP2D6 against the NCATS DSHEA and TCM libraries (AID 1919972); further: on the % scale 0 is the no-effect control and ±100 the full control effect
Outline: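 qHTS, concentration–response format with most substances from 19.5 nM. CYP2D6 + pro-luciferin substrate, 15 min with compound, then 1x NADPH regen, 30–45 min RT dark. Glo detection 30 min, luminescence. Quinidine control.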

[15] = target: Cytochrome P450 2C9 (Homo sapiens) (UniProt P11712); experiment: qHTS for inhibitors of CYP2C9 against the NCATS DSHEA and TCM libraries (AID 1919973);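 further: luminogenic pro-luciferin CYP2C9 substrate turned into luciferin with NADPH regeneration; series mostly up to about 34 µM; on the % scale 0 is the no-effect control and ±100 the full control effect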
Outline: as §2

[16] = target: Cytochrome P450 2C19 (Homo sapiens) (UniProt P33261); experiment: qHTS for inhibitors of CYP2C19 against the NCATS DSHEA and TCM libraries (AID 1919974);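 further: luminescence from luciferin released by CYP2C19 oxidation of a pro-luciferin substrate; on the % scale 0 is the no-effect control and ±100 the full control effect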
Outline: as §2

[17] = KB-3-1 P-gp reporter qHTS against the NCATS DSHEA and TCM libraries (AID 1919975); further: 0% is about no effect
Outline: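 CellTiter-Glo luminescence viability readout; KB-3-1 parental cells, 500/well, attached ~4 h, then compound for ~72 h, 37C, 5% CO2. Bortezomib intraplate control.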

[18] = target: Cytochrome P450 1A2 (Homo sapiens) (UniProt P05177); experiment: qHTS for inhibitors of CYPIA2 against the NCATS DSHEA and TCM libraries (AID 1919976)
Outline: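 Luminescence read-out: pro-luciferin converted to D-luciferin by CYP1A2, detected with P450-Glo reagent after 30 min RT. Enzyme plus substrate got compounds for 15 min RT; NADPH regeneration solution (final 1x) started a 30-45 min reaction, light-protected.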

[19] = qHTS Counterscreen for compound interference against the NCATS DSHEA and TCM libraries (AID 1919978); settings: firefly luciferase detection reagent interference, luminescence;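 further: compounds preincubated with 1 µM D-luciferin or buffer before detection reagent; % of control where 0% means no effect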
Outline: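 Luminescence counterscreen for detection-kit interference: compounds at 19.5 nM–39.8 uM final, 15 min RT with 1 uM D-luciferin or buffer only; detection reagent added, 30 min RT, then read.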

Glutathione peroxidase 1 (Homo sapiens), sequence (P07203 whole entry, looked up): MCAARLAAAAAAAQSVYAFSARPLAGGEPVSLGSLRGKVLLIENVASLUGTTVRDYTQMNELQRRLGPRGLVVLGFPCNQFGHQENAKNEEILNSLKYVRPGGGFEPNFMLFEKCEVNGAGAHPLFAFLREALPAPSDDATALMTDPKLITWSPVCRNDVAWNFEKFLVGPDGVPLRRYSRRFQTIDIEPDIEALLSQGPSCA
Phospholipid hydroperoxide glutathione peroxidase GPX4 (Homo sapiens), sequence (P36969 whole entry, looked up): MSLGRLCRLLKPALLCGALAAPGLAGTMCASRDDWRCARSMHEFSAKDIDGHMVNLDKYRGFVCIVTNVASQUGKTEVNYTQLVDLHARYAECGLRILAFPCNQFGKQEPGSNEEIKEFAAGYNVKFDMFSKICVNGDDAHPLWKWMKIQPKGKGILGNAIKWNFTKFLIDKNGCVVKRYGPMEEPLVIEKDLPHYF
Cytochrome P450 2D6 (Homo sapiens), sequence (P10635 whole entry, looked up): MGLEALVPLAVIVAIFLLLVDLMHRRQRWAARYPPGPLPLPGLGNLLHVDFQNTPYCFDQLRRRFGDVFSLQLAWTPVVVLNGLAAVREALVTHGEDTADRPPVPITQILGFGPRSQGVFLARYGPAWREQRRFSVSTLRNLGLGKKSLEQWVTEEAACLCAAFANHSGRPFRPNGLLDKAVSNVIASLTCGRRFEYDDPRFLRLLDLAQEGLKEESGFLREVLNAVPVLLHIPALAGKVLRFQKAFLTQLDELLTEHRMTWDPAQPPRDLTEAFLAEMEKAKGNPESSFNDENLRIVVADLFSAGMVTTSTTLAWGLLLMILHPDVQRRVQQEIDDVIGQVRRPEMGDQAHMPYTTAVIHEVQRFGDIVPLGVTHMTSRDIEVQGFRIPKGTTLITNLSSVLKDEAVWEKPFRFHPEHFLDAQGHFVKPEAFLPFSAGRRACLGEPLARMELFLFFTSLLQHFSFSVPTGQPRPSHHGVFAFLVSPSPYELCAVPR
Nuclear receptor subfamily 1 group I member 3 (Homo sapiens), sequence (Q14994 whole entry, looked up): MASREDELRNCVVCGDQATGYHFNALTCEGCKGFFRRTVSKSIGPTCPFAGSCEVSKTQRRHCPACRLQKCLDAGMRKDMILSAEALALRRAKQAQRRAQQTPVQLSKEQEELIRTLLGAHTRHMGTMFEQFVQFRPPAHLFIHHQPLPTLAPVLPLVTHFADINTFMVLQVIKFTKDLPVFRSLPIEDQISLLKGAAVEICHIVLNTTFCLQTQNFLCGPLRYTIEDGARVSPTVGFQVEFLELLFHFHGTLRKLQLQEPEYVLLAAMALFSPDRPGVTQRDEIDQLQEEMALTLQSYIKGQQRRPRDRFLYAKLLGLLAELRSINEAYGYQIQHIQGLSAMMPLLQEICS
Cytochrome P450 1A2 (Homo sapiens), sequence (P05177 whole entry, looked up): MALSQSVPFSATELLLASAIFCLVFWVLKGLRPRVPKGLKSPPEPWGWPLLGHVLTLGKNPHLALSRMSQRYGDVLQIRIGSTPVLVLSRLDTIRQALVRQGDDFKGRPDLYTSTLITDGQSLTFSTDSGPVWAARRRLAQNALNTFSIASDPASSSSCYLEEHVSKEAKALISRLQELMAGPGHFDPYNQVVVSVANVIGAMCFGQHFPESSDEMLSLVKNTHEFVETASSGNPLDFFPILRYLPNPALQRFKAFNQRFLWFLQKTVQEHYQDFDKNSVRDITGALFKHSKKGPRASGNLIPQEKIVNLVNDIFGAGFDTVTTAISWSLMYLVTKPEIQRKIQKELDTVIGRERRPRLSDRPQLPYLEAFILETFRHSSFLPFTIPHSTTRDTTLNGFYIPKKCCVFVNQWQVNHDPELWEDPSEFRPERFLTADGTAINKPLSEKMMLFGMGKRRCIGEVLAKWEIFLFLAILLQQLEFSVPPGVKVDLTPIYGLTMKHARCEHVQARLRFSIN
Cytochrome P450 3A4 (Homo sapiens), sequence (P08684 whole entry, looked up): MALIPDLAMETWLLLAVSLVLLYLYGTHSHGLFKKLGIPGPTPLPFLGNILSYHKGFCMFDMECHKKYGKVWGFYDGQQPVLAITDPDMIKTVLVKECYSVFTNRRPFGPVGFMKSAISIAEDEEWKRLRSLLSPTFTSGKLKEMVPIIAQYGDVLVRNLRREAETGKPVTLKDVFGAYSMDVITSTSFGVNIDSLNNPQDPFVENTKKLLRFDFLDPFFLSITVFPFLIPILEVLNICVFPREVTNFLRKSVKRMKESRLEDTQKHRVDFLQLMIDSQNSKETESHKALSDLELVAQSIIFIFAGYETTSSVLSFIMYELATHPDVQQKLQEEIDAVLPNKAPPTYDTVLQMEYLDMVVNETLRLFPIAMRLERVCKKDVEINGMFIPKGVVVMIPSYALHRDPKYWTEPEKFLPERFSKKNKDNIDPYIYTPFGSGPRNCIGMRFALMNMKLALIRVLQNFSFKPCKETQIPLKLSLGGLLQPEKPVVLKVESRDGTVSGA
Cytochrome P450 2C19 (Homo sapiens), sequence (P33261 whole entry, looked up): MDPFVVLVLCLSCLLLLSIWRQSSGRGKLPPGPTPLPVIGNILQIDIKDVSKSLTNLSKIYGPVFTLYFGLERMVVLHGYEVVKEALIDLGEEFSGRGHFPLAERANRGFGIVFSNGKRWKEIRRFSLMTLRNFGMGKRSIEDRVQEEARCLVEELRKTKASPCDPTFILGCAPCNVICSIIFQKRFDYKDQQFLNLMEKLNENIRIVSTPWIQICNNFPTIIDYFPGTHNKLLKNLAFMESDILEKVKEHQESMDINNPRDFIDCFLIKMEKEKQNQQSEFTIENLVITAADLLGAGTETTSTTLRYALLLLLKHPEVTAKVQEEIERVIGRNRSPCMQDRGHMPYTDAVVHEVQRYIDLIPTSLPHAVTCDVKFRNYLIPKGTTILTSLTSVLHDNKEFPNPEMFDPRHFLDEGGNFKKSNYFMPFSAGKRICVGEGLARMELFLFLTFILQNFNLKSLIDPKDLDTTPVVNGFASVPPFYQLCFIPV
Cytochrome P450 2C9 (Homo sapiens), sequence (P11712 whole entry, looked up): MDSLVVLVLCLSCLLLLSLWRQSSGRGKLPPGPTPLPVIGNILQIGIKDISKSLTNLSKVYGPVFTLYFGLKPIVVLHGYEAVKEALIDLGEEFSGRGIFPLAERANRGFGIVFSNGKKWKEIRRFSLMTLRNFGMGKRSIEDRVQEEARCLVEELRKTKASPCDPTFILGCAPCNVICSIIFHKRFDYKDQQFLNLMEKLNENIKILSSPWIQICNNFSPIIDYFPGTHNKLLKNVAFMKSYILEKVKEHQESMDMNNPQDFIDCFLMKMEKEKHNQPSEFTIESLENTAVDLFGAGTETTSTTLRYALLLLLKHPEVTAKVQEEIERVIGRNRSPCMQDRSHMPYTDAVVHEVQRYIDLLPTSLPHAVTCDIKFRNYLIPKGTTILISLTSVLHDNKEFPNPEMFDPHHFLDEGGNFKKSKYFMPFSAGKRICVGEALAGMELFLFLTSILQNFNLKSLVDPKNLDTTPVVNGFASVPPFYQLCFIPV

CCCCOc1nc(N)c2c(n1)N(Cc1cccc(CN3CCCC3)c1)CC(=O)N2
inactive: outcome [1] | Potency [2] | Potency [3] | Potency [4] | Potency [5]

O=C(O)C(Cc1ccccc1)NC(=O)C1CCCN1 (stereo not drawn) (H-Pro-Phe-OH; configuration not given here)
inactive: Potency [2] | Potency [3] | Potency [4] | Potency [6] | Potency [5]

COc1cccc2c1c(O)c(C(=O)N(C)c1ccc(C(F)(F)F)cc1)c(=O)n2C
inactive: outcome [1] | Potency [2] | Potency [3] | Potency [4] | Potency [6] | Potency [5] | Potency [7]

C[C@@H]1C[C@H]2OC(=O)[C@@]3(C)CCC[C@](C)(C23)[C@@]1(O)CCC1=CC(=O)OC1O (stereo partly drawn)
active: Potency [6] 3.29 µM
inactive: Potency [2] | Potency [3] | Potency [4] | Potency [5]

O=C(/C=C/C=C/c1ccc2c(c1)OCO2)N1CCCCC1
active: Potency [4] 10.7 µM
inactive: Potency [2] | Potency [3] | Potency [6] | Potency [5]

C=CC(C)(CCC=C(C)C)O[C@@H]1O[C@H](CO)[C@@H](O)[C@H](O)[C@H]1O (stereo partly drawn)
inactive: Potency [2] | Potency [3] | Potency [4] | Potency [6] | Potency [5]

O=C(OC1C=C(CO)C2C(OC3OC(CO)C(O)C(O)C3O)OC=CC12O)c1ccc(O)cc1 (stereo not drawn)
active: Potency [6] 3.27 µM
inactive: Potency [2] | Potency [3] | Potency [4] | Potency [5]

C=C(CC/C=C(\C)C(=O)O)C1(O)CC=C(C)CC1 (stereo not drawn)
inactive: Potency [2] | Potency [3] | Potency [4] | Potency [6] | Potency [5]

CCc1nn(CCO)c(CC)c1Oc1cc(C#N)cc(C#N)c1
inactive: outcome [1] | Potency [2] | Potency [3] | Potency [4] | Potency [6] | Potency [5]

OCC1=C[C@@H](O)[C@@H]2C=CO[C@@H](O[C@@H]3O[C@H](CO)[C@@H](O)[C@H](O)[C@H]3O)[C@H]12
inactive: outcome [1] | Potency [2] | Potency [3] | Potency [4] | Potency [5] | Potency [7]

CC1(C)C=Cc2c(ccc3c2[N+]([O-])=C2C3(O)CC34NC(=O)C5(CCCN5C3=O)CC4C2(C)C)O1 (stereo not drawn)
active: Potency [6] 4.12 µM
inactive: Potency [2] | Potency [3] | Potency [4] | Potency [5]

COCc1c(O)c(C(=O)O)c(C)c2c1OC(=O)c1c(C)cc(O)c(CO)c1O2
inactive: Potency [2] | Potency [3] | Potency [4] | Potency [5]
active: Potency [6] 5.21 µM

O=C(/C=C/N1C[C@@H]2C[C@@H]1CN2c1ccccn1)c1ccccc1O
inactive: Potency [2] | Potency [3] | Potency [4] | Potency [6] | Potency [5]

C/C=C/C=C/C(O)=C1/C(=O)[C@]2(C)C(=O)[C@@](C)(O)[C@H]1[C@H]([C@@]1(C)OC(=O)C(C)=C1O)[C@H]2C(=O)CC/C=C/C
inactive: Potency [2] | Potency [3] | Potency [4] | Potency [5]
active: Potency [6] 4.12 µM

O=C(OCC1=C[C@@H](O)[C@@H]2C=CO[C@@H](O[C@@H]3O[C@H](CO)[C@@H](O)[C@H](O)[C@H]3O)[C@H]12)c1ccc(O)cc1
active: Potency [6] 10.3 µM
inactive: outcome [8] | outcome [9] | outcome [10] | outcome [11] | outcome [12] | Potency [2] | Potency [3] | Potency [4] | Potency [5] | Potency [7] | Potency [13] | outcome [14] | Potency [15] | Potency [16] | outcome [17] | Potency [18] | max response [19] -1.45%

COc1cccc(OC)c1-c1ccc(C[C@H](NC(=O)c2c(Cl)cccc2Cl)C(=O)O)cc1
inactive: Potency [2] | Potency [3] | Potency [4] | Potency [6]

C/C=C1\[C@H](O[C@@H]2O[C@H](CO)[C@@H](O)[C@H](O)[C@H]2O)OC=C(C(=O)OCCc2ccc(O)cc2)[C@H]1CC(=O)OCCc1ccc(O)cc1
inactive: Potency [2] | Potency [3] | Potency [4] | Potency [6] | Potency [5]

O=C1OC(c2ccc(O)cc2)C(O)=C1Cc1ccccc1 (stereo not drawn)
inactive: Potency [2] | Potency [3] | Potency [4]

Cc1cc(OCCN2CCOCC2)nn1-c1ccc2ccccc2c1
inactive: outcome [1] | Potency [3] | Potency [4] | Potency [6] | Potency [5]

COc1ccc(OC)c(C2C(C#N)=C(N)Oc3n[nH]c(-c4ccc5ccccc5c4)c32)c1 (stereo not drawn)
inactive: Potency [2] | Potency [3] | Potency [4] | Potency [6]

C/C(=C\CC/C(C)=C/CC[C@]1(C)CCc2cc(O)cc(C)c2O1)CC/C=C(\C)C(=O)O
active: Potency [6] 4.62 µM
inactive: Potency [2] | Potency [3] | Potency [4] | Potency [5]
